{"source": "PubChem BioAssay", "key": {"[1]": {"biological_target": "NAD(+) hydrolase SARM1 (Homo sapiens) (UniProt Q6SZW1)", "sequence (Q6SZW1 whole entry, looked up)": "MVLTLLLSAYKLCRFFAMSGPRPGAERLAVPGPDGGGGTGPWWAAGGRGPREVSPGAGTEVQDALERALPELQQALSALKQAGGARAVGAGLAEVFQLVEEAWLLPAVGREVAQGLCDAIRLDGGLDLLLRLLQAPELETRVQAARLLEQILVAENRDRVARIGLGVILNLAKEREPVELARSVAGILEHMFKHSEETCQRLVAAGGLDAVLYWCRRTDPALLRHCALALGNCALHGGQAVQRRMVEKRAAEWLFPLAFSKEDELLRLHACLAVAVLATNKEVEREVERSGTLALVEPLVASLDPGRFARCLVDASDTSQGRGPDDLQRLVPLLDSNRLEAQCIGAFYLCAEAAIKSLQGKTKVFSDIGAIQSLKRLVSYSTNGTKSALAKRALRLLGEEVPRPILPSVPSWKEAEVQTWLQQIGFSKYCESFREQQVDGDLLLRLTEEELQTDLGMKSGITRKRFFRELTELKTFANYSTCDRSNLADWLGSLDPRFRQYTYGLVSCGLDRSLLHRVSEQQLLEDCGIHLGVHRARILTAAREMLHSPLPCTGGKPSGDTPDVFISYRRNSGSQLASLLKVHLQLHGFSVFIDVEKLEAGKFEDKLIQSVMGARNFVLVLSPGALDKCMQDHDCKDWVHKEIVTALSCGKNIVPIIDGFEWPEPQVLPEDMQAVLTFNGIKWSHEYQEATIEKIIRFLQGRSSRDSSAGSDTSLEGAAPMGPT", "experiment": "blocking NAD cleavage by SARM1 SAM-TIR – cell lysate, NAD-Glo luminescence (AID 1508614;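 active = compound whose remaining NAD level is above about 45 nM, limit read from the data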)", "settings": "SAM-TIR HEK293T lysate NADase, at 1 µM, stronger effect = higher value"}, "[2]": {"experiment": "galactose survival enhancers in mitochondrial complex I cybrids – cell-based, galactose medium, ATP luminescence, primary screen (AID 1645843;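 active = z-score of at least 1.8 in each of two replicates, scored against plate mean and spread of sample wells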;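 note: positive z means more ATP and so rescue of galactose-driven cybrid death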)", "settings": "complex I mutant cybrid cells, 72 h, stronger effect = higher value"}, "[3]": {"experiment": "growth inhibition, single agent or in combination, cell-based, chromothripsis tumors, cisplatin or BGB combos (AID 1671449);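 note: cells exposed for 96 hours; 0% = vehicle DMSO and 100% = killing by high DMSO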", "settings": "LFS_MB_P medulloblastoma cells"}, "[4]": {"experiment": "growth inhibition, single agent and combos, cell-based, chromothripsis tumors, cisplatin or BGB combos (AID 1671450);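 note: cells exposed to compound for four days; 0% = vehicle DMSO and 100% = cell killing by high DMSO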", "settings": "HDN33 neuroblastoma cells, stronger effect = higher value"}, "[5]": {"experiment": "growth inhibition, single agents and combos, ICB984, cell-based, cisplatin or BGB combos, synergistic combos for chromothripsis tumors (AID 1671451; call rule not given here;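 note: cells exposed for 96 hours before readout; 0% = vehicle DMSO and 100% = killing by high DMSO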)", "settings": "ICB984 medulloblastoma cells, drug combinations, stronger effect = higher value"}, "[6]": {"experiment": "growth inhibition, single agents and combos, LFS_MB_1R, cell-based, cisplatin or BGB combos, synergistic combos for chromothripsis tumors (AID 1671452);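 note: cells exposed for 96 hours before readout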", "settings": "LFS_MB_1R medulloblastoma cells, stronger effect = higher value"}, "[7]": {"experiment": "growth inhibition, single agents and combos, HTB85, cell-based, BGB or cisplatin IC20 combos, synergistic combos for chromothripsis tumors (AID 1671453);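 note: cells exposed for 96 hours before readout; 0% = vehicle DMSO and 100% = high DMSO killing control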", "settings": "HTB85 osteosarcoma cells, drug combinations, stronger effect = higher value"}, "[8]": {"experiment": "growth inhibition, single agents and combos, CRL2098, cell-based, BGB or cisplatin IC20 combos, synergistic combos for chromothripsis tumors (AID 1671454);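 note: cells exposed for 96 h before readout; 0% = vehicle DMSO and 100% = killing by high DMSO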", "settings": "CRL2098 osteosarcoma cells, drug combinations, stronger effect = higher value"}, "[9]": {"experiment": "growth inhibition, single agents and combos, HD-MB03, cell-based, BGB or cisplatin IC20 combos, synergistic combos for chromothripsis tumors (AID 1671455; in the data active = inhibition above about 83%;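 note: 0% = vehicle DMSO and 100% = high DMSO as cytotoxic control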)", "settings": "HD-MB03 medulloblastoma cells, stronger effect = higher value"}, "[10]": {"experiment": "growth inhibition, single agents and combos, UWB1.289, cell-based, BGB or cisplatin combos, synergistic combos for chromothripsis tumors (AID 1671456);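 note: cells exposed to compound for four days; 0% = vehicle DMSO and 100% = killing by high DMSO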", "settings": "UWB1.289 ovarian carcinoma cells, stronger effect = higher value"}, "[11]": {"experiment": "growth inhibition, single agents and combos, LFS_MB_2R, cell-based, cisplatin combos, synergistic combos for chromothripsis tumors (AID 1671457);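 note: cells exposed to compound for four days before readout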", "settings": "LFS_MB_2R medulloblastoma cells, stronger effect = higher value"}, "[12]": {"experiment": "growth inhibition, MDA-MB-436, cell-based, BGB or cisplatin combos, synergistic combos for chromothripsis tumors (AID 1671458; call rule not given here;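 note: cells exposed for 96 hours; 0% = vehicle DMSO and 100% = killing by high DMSO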)", "settings": "MDA-MB-436 breast carcinoma growth inhibition, drug combinations, stronger effect = higher value"}, "[13]": {"experiment": "UWB1.289_BRCA1 ovarian cancer growth, cell-based, BGB or cisplatin combinations (AID 1671459)", "settings": "UWB1.289 BRCA1 ovarian carcinoma, drug combinations, stronger effect = higher value"}, "[14]": {"experiment": "drug combination toxicity in non-malignant astrocytes – cell-based, BGB or cisplatin IC20 combos, cytotoxicity control for chromothriptic childhood tumor combination screen (AID 1671460);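 note: cells exposed to compounds for 96 hours before viability readout; 0% = vehicle and 100% = killing control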", "settings": "Human astrocytes, viability inhibition, drug combinations, at 0.5 µM, stronger effect = higher value"}, "[15]": {"experiment": "BT084 cell growth, single and combined drugs, ICGC_MB145, cisplatin and BGB IC40 combos (AID 1671461);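 note: cells exposed to drugs for 96 hours; 0% = vehicle DMSO and 100% = high DMSO full killing control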", "settings": "BT084 medulloblastoma cells, drug combinations, stronger effect = higher value"}, "[16]": {"experiment": "RCMB18 cell growth, single agent and combined, cisplatin and BGB IC40 combos (AID 1671462);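 note: cells exposed to compound for four days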", "settings": "RCMB18 medulloblastoma cells, stronger effect = higher value"}, "[17]": {"experiment": "CRL1545 cell growth, single agent and combined, cisplatin and BGB IC20 combos (AID 1671464);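 note: cells exposed to compound for 96 hours before readout; 0% = vehicle DMSO and 100% = high DMSO killing control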", "settings": "CRL1545 osteosarcoma cells, stronger effect = higher value"}, "F380Y": {"system": "F380Y", "experiment": "BK channel mutant inhibitors and activators – cell-based, U2OS BacMam, thallium flux, beta subunits, selectivity assay, profiling panel (AID 1259406;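 active = thallium flux through the channel raised or lowered by more than 3 SD from vehicle-only wells, actives on both sides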)", "settings": "U2OS BacMam BK variants, at 30 µM"}, "F380Y/beta1": {"system": "F380Y/beta1", "experiment": "BK channel mutant inhibitors and activators – cell-based, U2OS BacMam, thallium flux, beta subunits, selectivity assay, profiling panel (AID 1259406);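 note: initial slope of Thallos dye fluorescence rise after thallium is added; log ratio against the mean of 0.3% DMSO vehicle wells on the same plate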", "settings": "U2OS BacMam BK variants, at 30 µM"}, "[18]": {"settings": "measured here: combination with BGB IC40, at 0.05 µM"}, "[19]": {"settings": "measured here: with BGB IC20 combination, at 0.5 µM"}, "[20]": {"settings": "measured here: with cisplatin IC20 combination, at 0.5 µM"}, "[21]": {"settings": "measured here: combination with cisplatin, at 0.5 µM"}, "[22]": {"settings": "measured here: combination with cisplatin, at 5 µM"}}, "note": "Calls of active or inactive are those of the source. Cut-off read from the data, not from the text of the source, unless noted: active = inhibition above about 80%; inactive = the rest.", "data": [{"smiles": "Cc1ccnc2c1NC(=O)c1cccnc1N2C1CC1", "values": [{"measurement": "remaining NAD", "setting": "[1]", "result": "10 nM (inactive)"}, {"measurement": "z-score", "setting": "[2]", "result": "0.47 (inactive)"}, {"measurement": "inhibition", "setting": "[3]; at 0.5 µM, stronger effect = higher value", "result": "65.5% (inactive)"}, {"measurement": "inhibition", "setting": "[3]; measured here: combination with BGB IC20, at 0.005 µM", "result": -14.8, "unit": "%"}, {"measurement": "inhibition", "setting": "[3]; measured here: combination with BGB IC40, at 0.005 µM", "result": -23.6, "unit": "%"}, {"measurement": "inhibition", "setting": "[3]; [18]", "result": -7.3, "unit": "%"}, {"measurement": "inhibition", "setting": "[3]; measured here: combination with cisplatin, at 0.5 µM, stronger effect = higher value", "result": 96.2, "unit": "%"}, {"measurement": "inhibition", "setting": "[3]; measured here: combination with cisplatin, at 5 µM, stronger effect = higher value", "result": -8.68, "unit": "%"}, {"measurement": "inhibition", "setting": "[4]; BGB combo, at 5 µM", "result": -9.4, "unit": "%"}, {"measurement": "inhibition", "setting": "[4]; at 0.5 µM", "result": "-11.8% (inactive)"}, {"measurement": "inhibition", "setting": "[4]; cisplatin combo, at 5 µM", "result": 24.4, "unit": "%"}, {"measurement": "inhibition", "setting": "[4]; [19]", "result": -18.3, "unit": "%"}, {"measurement": "inhibition", "setting": "[4]; [20]", "result": 0.871, "unit": "%"}, {"measurement": "inhibition", "setting": "[4]; single agent, at 5 µM", "result": -21.1, "unit": "%"}, {"measurement": "inhibition", "setting": "[5]; BGB IC20 combo, at 0.005 µM", "result": 7.31, "unit": "%"}, {"measurement": "inhibition", "setting": "[5]; BGB IC40 combo, at 0.005 µM", "result": -7.13, "unit": "%"}, {"measurement": "inhibition", "setting": "[5]; BGB IC40 combo, at 0.05 µM", "result": -20.9, "unit": "%"}, {"measurement": "inhibition", "setting": "[5]; at 0.5 µM", "result": "-20.4% (inactive)"}, {"measurement": "inhibition", "setting": "[5]; cisplatin combo, at 0.05 µM", "result": -24.3, "unit": "%"}, {"measurement": "inhibition", "setting": "[5]; cisplatin combo, at 0.5 µM", "result": -22.4, "unit": "%"}, {"measurement": "inhibition", "setting": "[5]; cisplatin combo, at 5 µM", "result": -11, "unit": "%"}, {"measurement": "inhibition", "setting": "[5]; measured here: 5 uM single agent, at 5 µM", "result": -28.4, "unit": "%"}, {"measurement": "inhibition", "setting": "[6]; at 0.5 µM", "result": "-9.83% (inactive)"}, {"measurement": "inhibition", "setting": "[6]; [18]", "result": -16.2, "unit": "%"}, {"measurement": "inhibition", "setting": "[6]; [21]", "result": 15.1, "unit": "%"}, {"measurement": "inhibition", "setting": "[6]; [22]", "result": 29.5, "unit": "%"}, {"measurement": "inhibition", "setting": "[7]; at 0.5 µM", "result": "-11.8% (inactive)"}, {"measurement": "inhibition", "setting": "[7]; measured here: with BGB IC20, at 0.5 µM", "result": -22.9, "unit": "%"}, {"measurement": "inhibition", "setting": "[7]; measured here: with BGB IC20, at 5 µM", "result": 53.6, "unit": "%"}, {"measurement": "inhibition", "setting": "[7]; measured here: with cisplatin IC20, at 0.5 µM", "result": -9.99, "unit": "%"}, {"measurement": "inhibition", "setting": "[7]; measured here: with cisplatin IC20, at 5 µM", "result": -37.2, "unit": "%"}, {"measurement": "inhibition", "setting": "[7]; single agent, at 5 µM", "result": -7.51, "unit": "%"}, {"measurement": "inhibition", "setting": "[8]; at 0.5 µM", "result": "-33.2% (inactive)"}, {"measurement": "inhibition", "setting": "[8]; measured here: combination with BGB at IC20, at 0.5 µM", "result": -9.42, "unit": "%"}, {"measurement": "inhibition", "setting": "[8]; measured here: combination with cisplatin at IC20, at 0.5 µM", "result": -39.8, "unit": "%"}, {"measurement": "inhibition", "setting": "[9]; at 0.5 µM", "result": "-18.2% (inactive)"}, {"measurement": "inhibition", "setting": "[9]; measured here: combo with BGB at IC20, at 0.5 µM", "result": -13, "unit": "%"}, {"measurement": "inhibition", "setting": "[9]; measured here: combo with cisplatin at IC20, at 0.5 µM", "result": -23.9, "unit": "%"}, {"measurement": "inhibition", "setting": "[10]; at 0.5 µM", "result": "-0.21% (inactive)"}, {"measurement": "inhibition", "setting": "[10]; measured here: inhibition with BGB combination, at 0.05 µM", "result": -23.1, "unit": "%"}, {"measurement": "inhibition", "setting": "[10]; measured here: inhibition with cisplatin combination, at 0.05 µM", "result": -13.9, "unit": "%"}, {"measurement": "inhibition", "setting": "[11]; at 0.5 µM", "result": "-7.48% (inactive)"}, {"measurement": "inhibition", "setting": "[11]; [21]", "result": 3.86, "unit": "%"}, {"measurement": "inhibition", "setting": "[11]; [22]", "result": -37.6, "unit": "%"}, {"measurement": "inhibition", "setting": "[12]; at 0.5 µM", "result": "-22.8% (inactive)"}, {"measurement": "inhibition", "setting": "[12]; measured here: BGB combination, at 0.5 µM", "result": -19.7, "unit": "%"}, {"measurement": "inhibition", "setting": "[12]; measured here: BGB combination, at 5 µM", "result": -27, "unit": "%"}, {"measurement": "inhibition", "setting": "[12]; measured here: cisplatin combination, at 0.5 µM", "result": -29.5, "unit": "%"}, {"measurement": "inhibition", "setting": "[12]; measured here: cisplatin combination, at 5 µM", "result": -14.1, "unit": "%"}, {"measurement": "inhibition", "setting": "[13]; BGB combination, concentration series, at 5 µM", "result": -12.7, "unit": "%"}, {"measurement": "inhibition", "setting": "[13]; at 0.5 µM", "result": "-12.9% (inactive)"}, {"measurement": "inhibition", "setting": "[13]; cisplatin combination, concentration series, at 5 µM", "result": -3.3, "unit": "%"}, {"measurement": "inhibition", "setting": "[14]", "result": "-5.51% (inactive)"}, {"measurement": "inhibition", "setting": "[14]; measured here: combo with BGB IC20", "result": -5.33, "unit": "%"}, {"measurement": "inhibition", "setting": "[14]; measured here: combo with cisplatin IC20", "result": 4.46, "unit": "%"}, {"measurement": "inhibition", "setting": "[15]; at 0.5 µM", "result": "-28.8% (inactive)"}, {"measurement": "inhibition", "setting": "[15]; cisplatin combination, at 0.5 µM", "result": -7.59, "unit": "%"}, {"measurement": "inhibition", "setting": "[15]; cisplatin combination, at 5 µM", "result": -3.69, "unit": "%"}, {"measurement": "inhibition", "setting": "[15]; measured here: BGB IC40 combination 0.05 uM, at 0.05 µM", "result": -12.5, "unit": "%"}, {"measurement": "inhibition", "setting": "[15]; single agent, at 5 µM", "result": -22.7, "unit": "%"}, {"measurement": "inhibition", "setting": "[16]; at 0.5 µM", "result": "-8.82% (inactive)"}, {"measurement": "inhibition", "setting": "[16]; cisplatin combo, at 5 µM", "result": 24.6, "unit": "%"}, {"measurement": "inhibition", "setting": "[16]; measured here: BGB IC40 combination, at 0.05 µM", "result": -2.75, "unit": "%"}, {"measurement": "inhibition", "setting": "[16]; [21]", "result": 5.5, "unit": "%"}, {"measurement": "inhibition", "setting": "[16]; single agent, at 5 µM", "result": -19.9, "unit": "%"}, {"measurement": "inhibition", "setting": "[17]; at 0.5 µM", "result": "-10.3% (inactive)"}, {"measurement": "inhibition", "setting": "[17]; [19]", "result": -9.73, "unit": "%"}, {"measurement": "inhibition", "setting": "[17]; [20]", "result": -13, "unit": "%"}, {"measurement": "inhibition", "setting": "[17]; single agent, at 0.05 µM", "result": -39.8, "unit": "%"}, {"measurement": "inhibition", "setting": "[17]; single agent, at 5 µM", "result": 1.39, "unit": "%"}, {"measurement": "log fold change Tl+ flux", "setting": "F380Y", "result": "-0.00202 (inactive)"}, {"measurement": "log fold change Tl+ flux", "setting": "F380Y/beta1", "result": "0.0188 (inactive)"}]}]}
